According to PubChem BioAssay AID1069 (NMMLSC, 2008):
Activity calls are given as the source filed them.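 The calls were made as follows: active = high combined rank on largest and smallest cell-count-weighted shift across three tests, rank score above 45, floors 50 and 25 (some results past the limit were not filed as active); inactive = the rest.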

Experiment: LNCaP granularity increase inducers, single-point recheck – cell-based, side scatter shift, flow cytometry, confirmation (AID 1069);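 also: LNCaP human prostate cancer cells in low-serum medium with charcoal-stripped FBS; percent of cells with raised granularity gated so DMSO controls show 10%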
Conditions: LNCaP differentiation, 4 d, at 100 µM, active compounds read high
For `CCN1CCN(CCNC(=O)C2CCN(Cc3nc(-c4ccc(Cl)cc4)oc3C)CC2)CC1`, the side scatter shift was 44.7% (active).
In the case of `Cn1c(C(=O)NCCCN2CCN(c3cccc(Cl)c3)CC2)cc2c(=O)n(C)c3ccccc3c21`, the side scatter shift is reported as 69.6% (active).
With `O=C(Cc1coc(-c2ccc(F)cc2)n1)N1CCOCC1` the side scatter shift was 9.7% (inactive).
For `CCCOc1ccc2nc(NC(=O)OC)[nH]c2c1`, the side scatter shift was 8.3% (inactive).
With `CCN1C(=O)OC2(CCCCC2)C1(C)O` (stereo unspecified) the side scatter shift was 10.4% (inactive).
With `CCC(CC)C(=O)Nc1cccc(C(=O)NCc2ccco2)c1` the side scatter shift was 14.1% (inactive).
In the case of `Cc1ccc(Cl)cc1N1CCN(C(=O)c2cc3c(=O)n(C)c4ccccc4c3n2C)CC1`, the side scatter shift is reported as 12.9% (inactive).
For `CCCc1cc(-c2n[nH]c(C)c2-c2ccc(C(=O)OCC)o2)c(O)cc1O`, the side scatter shift was 42.9% (inactive).
In the case of `CCCNC(=O)C1CN(S(=O)(=O)c2ccccc2)CCN1S(=O)(=O)c1ccccc1` (stereo unspecified), the side scatter shift is reported as 13.3% (inactive).
With `COc1ccc(-c2cc(C(F)(F)F)nc(N3CCN(c4ccc(F)cc4)CC3)n2)cc1OC` the side scatter shift was 22.3% (inactive).
For `O=S(=O)(Nc1cccc2ncccc12)c1cccs1`, the side scatter shift was 14.3% (inactive).
With `CCn1c(=O)cc(SCC(=O)NCCCN2CCN(c3ccccc3F)CC2)c2ccccc21` the side scatter shift was 0% (active).
For `Cc1nc2ncnn2c(C)c1CCC(=O)NCCCN1CCN(c2cccc(Cl)c2)CC1`, the side scatter shift was 37.9% (inactive).
With `CCn1c(=N)n(CC(O)COc2cccc(C)c2)c2ccccc21` (stereo unspecified) the side scatter shift was 0% (inactive).
For `CC1CCCCN1CCNC(=O)c1cc2c(-c3ccccc3F)nn(C)c2s1` (stereo unspecified), the side scatter shift was 42.4% (inactive).
For `Cc1oc(-c2cccc(Cl)c2)nc1CN1CCCC(C(=O)NCc2ccco2)C1` (stereo unspecified), the side scatter shift was 50% (inactive).
